Assay outcomes (PubChem BioAssay)
Only some compounds are listed: those with a hit (about 2.3% of all), similar ones and a draw of the others.
LEDGF integ inh – blocks HIV-1 LEDGF/p75-dependent DNA integration; 370,000 tested, 0.64% active; TR-FRET IN-LEDGF/p75 DNA integration, Eu/Cy5; inhibition, % at 3.7 µM; AID 743269;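 active = inhibition above the screen-wide mean plus 3 SD, cut at about 13% in these data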;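 note: signal is the Cy5 over europium emission ratio at 671 and 618 nm; 0% = plate median of compound wells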
MBD2 DNA inh – MBD2-methylated oligo binding inhibition; AID 686964; inhibition, % at 4.4 µM; 370,000 tested, 0.31% active; TR-FRET, MBD2 binding to methylated oligonucleotide; in the data active = inhibition above about 13%
PLCg1 inh – PLC-gamma1 (human) inhibition, primary screen | purified PLC-gamma1, fluorogenic substrate, fluorescence | P19174 | inhibition, % at 12.2 µM | 370,000 tested, 0.84% active; in the data active = inhibition above about 9.5%
UHRF1 MBD2 ctr – UHRF1 methyl-DNA binding inhibition; Q96T88; UHRF1 binding to methylated oligo, TR-FRET; inhibition, % at 4.4 µM; 370,000 tested, 0.75% active; in the data active = inhibition above about 21%;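 note: UHRF1 SRA domain binding a hemimethylated CpG hairpin DNA probe; 0% = median of test compound wells and 100% = reference inhibitor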
Target sequence (Q96T88 whole entry, looked up, the tested form may be a part): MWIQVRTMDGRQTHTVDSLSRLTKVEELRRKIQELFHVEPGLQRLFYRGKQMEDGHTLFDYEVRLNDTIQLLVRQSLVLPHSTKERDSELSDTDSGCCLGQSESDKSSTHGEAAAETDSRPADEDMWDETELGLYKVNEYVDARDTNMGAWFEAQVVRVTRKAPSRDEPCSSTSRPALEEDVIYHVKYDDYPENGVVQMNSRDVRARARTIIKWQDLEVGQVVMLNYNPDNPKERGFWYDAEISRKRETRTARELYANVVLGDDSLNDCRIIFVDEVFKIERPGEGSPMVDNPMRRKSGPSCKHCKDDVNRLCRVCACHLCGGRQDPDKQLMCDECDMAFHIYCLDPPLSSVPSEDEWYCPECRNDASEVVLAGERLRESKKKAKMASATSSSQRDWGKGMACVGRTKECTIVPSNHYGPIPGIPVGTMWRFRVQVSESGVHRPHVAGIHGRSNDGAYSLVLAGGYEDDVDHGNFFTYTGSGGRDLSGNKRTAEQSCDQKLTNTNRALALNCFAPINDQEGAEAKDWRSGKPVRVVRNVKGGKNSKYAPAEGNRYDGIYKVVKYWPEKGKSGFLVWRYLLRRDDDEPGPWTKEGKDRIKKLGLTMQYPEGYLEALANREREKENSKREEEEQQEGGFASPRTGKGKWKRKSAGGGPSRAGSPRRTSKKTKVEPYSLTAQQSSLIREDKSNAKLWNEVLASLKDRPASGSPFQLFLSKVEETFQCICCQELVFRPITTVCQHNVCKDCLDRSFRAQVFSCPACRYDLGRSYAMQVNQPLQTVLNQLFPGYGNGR
PLC-beta3 inh – PLC-beta3 (human) inhibition, primary screen | Q01970 | Purified PLC-beta3, fluorogenic substrate, fluorescence | inhibition, % at 12.2 µM | 370,000 tested, 0.18% active | AID 720704; in the data active = inhibition above about 11%;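 note: 0% = median of compound wells on plate and 100% = full blocker control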
IN multimer up – activates HIV-1 integrase multimerization in LEDGF counter-screen | shares compounds with LEDGF integ inh | activation, % at 7.7 µM | 2,000 tested, 17% active | TR-FRET HIV-1 integrase multimerization, biochemical; in the data active = activation above about 8.9%
TRFRET interf – counter-screen for LEDGF/p75 integration inhibitors: TR-FRET optical interference; shares compounds with LEDGF integ inh; inhibition, % at 7.7 µM; 2,000 tested, under 10 active; AID 1053135; TR-FRET optical interference counterscreen, HIV-1 IN multimerization;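 active = inhibition above the mean over all tested compounds plus 3 SD, which no compound reached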;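 note: 0% = integrase with antibodies and DMSO and 100% = antibodies without integrase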
IN-LEDGF confirm – LEDGF/p75-dependent HIV-1 integration inhibition, confirmation | shares compounds with LEDGF integ inh | TR-FRET LEDGF/p75-dependent HIV-1 integration, biochemical | inhibition, % at 3.7 µM | 2,000 tested, 36% active | AID 1053136; in the data active = inhibition above about 14%
* hit, by the source's call; · = not tested or not shown.

SMILES | LEDGF integ inh | MBD2 DNA inh | PLCg1 inh | UHRF1 MBD2 ctr | PLC-beta3 inh | IN multimer up | TRFRET interf | IN-LEDGF confirm
Cc1cc(C(C)(C)C)cc(C)c1S(=O)(=O)N1CCN(C(=O)c2cc([N+](=O)[O-])c[nH]c2=O)CC1 | 28* | -5 | -1 | 3 | 0 | 1 | -2 | -6
COC(=O)c1cc(S(=O)(=O)N2CCN(C(C)=O)CC2)cn1C | 3 | 0 | 2 | 0 | 5 | · | · | ·
COc1cccc2c(NCc3ccccc3)nc(-n3c(N)nc4ccccc43)nc12 | -4 | 6 | 1 | -2 | -1 | · | · | ·
COc1cc(NC(=O)COC(=O)CC2CC3CCC2C3)cc(OC)c1 (centres undefined) | -4 | 0 | 2 | 1 | -2 | · | · | ·
O=C1/C(=C\c2ccco2)NC(=S)N1c1ccccc1 | 16* | -4 | -18 | 4 | -31 | 0 | -1 | 17*
O=S(=O)(Nc1ccc(O)c2ccccc12)c1ccc(F)cc1 | 27* | -5 | -16 | -1 | -32 | 5 | -24 | 8
Cc1nnc(N/N=C/c2ccccc2O)n1N | 59* | 9 | 8 | 10 | 2 | -1 | 4 | -10
COc1cc(C(C(=O)NCC2CCCO2)N(C(=O)Cn2nnc3ccccc32)c2ccc(OC)c(OC)c2)ccc1O (centres undefined) | 42* | 9 | -2 | -1 | -4 | 1 | -5 | 3
CC(C)CC1=NN2C(=N)/C(=C\c3coc4ccccc4c3=O)C(=O)N=C2S1 | 26* | -3 | -180 | -13 | -205 | 0 | -1 | 23*
CCCCN(C(=O)c1ccc(NC2CC2)c([N+](=O)[O-])c1)c1c(N)n(CCCC)c(=O)[nH]c1=O | 2 | -3 | -1 | -7 | -3 | · | · | ·
O=C1/C(=C/c2ccco2)SC(=S)N1CC1CCCO1 (centres undefined) | 16* | 8 | -9 | 29* | -17 | 4 | -22 | 15*
O=C(O)CSc1cc(NS(=O)(=O)c2cccc([N+](=O)[O-])c2)c2ccccc2c1O | 16* | -9 | -2 | 2 | -14 | 4 | -15 | 63*
Cc1cc(C=O)c(C)n1-c1ccc(Cl)c(C(=O)O)c1 | 21* | 3 | -1 | 47* | -6 | 0 | -1 | 21*
O=C(NC1CCCCN(Cc2cccc(C(F)(F)F)c2)C1=O)C1C2CC3CC(C2)CC1C3 (centres undefined) | 0 | -3 | -1 | 1 | 4 | · | · | ·
COc1cc(-n2c(C)nc3cc(C(=O)N4CC(C)CC(C)C4)ccc32)cc(OC)c1OC (centres undefined) | 4 | 2 | 0 | 4 | 1 | · | · | ·
O=S1(=O)CC2c3ccccc3CN2CN1C1CCCC1 (centres undefined) | 3 | -2 | -6 | 2 | -4 | · | · | ·
O=C1c2ccccc2C(=O)N1/N=C/c1ccc(O)c(O)c1 | 30* | -1 | -1 | 1 | 0 | 23* | -81 | 59*
C=CCN1C(=O)[C@@H](CC(=O)N2CCN(C(=O)C3CC3)CC2)[C@]2(C(=O)OCC)CCCCC/C=C/12 | 1 | 5 | 0 | 0 | -1 | · | · | ·
O[C@H](COc1cccc(C(F)(F)F)c1)CN1CCC(C(O)(c2ccccc2)c2ccccc2)CC1 | 5 | -1 | 4 | 1 | 5 | · | · | ·
N/C(=N\OC(=O)CCCc1ccccc1)c1ccccc1 | -1 | 0 | -1 | 4 | -6 | · | · | ·
O=[N+]([O-])c1ccccc1NC(=S)N/N=C/c1ccc(O)c(O)c1 | 46* | -3 | -7 | 10 | -19 | 11* | -57 | 71*
N#CCC[C@H]1CC[C@]2(CCCN(C(=O)C3CCCCC3)C2)O1 | 4 | -5 | 2 | 0 | 1 | · | · | ·
O=C(Cn1c(=O)c2cccn2c2cccnc21)NCCCN1CCN(c2ccc(Cl)cc2)CC1 | 4 | -1 | -1 | 1 | 4 | · | · | ·
O=C(O)c1nc(-c2ccccc2)n(-c2ccccc2)n1 | 0 | 1 | -2 | 0 | 6 | · | · | ·
O=C1COc2ccc(C(=O)c3ccccc3)cc2CN1 | 50* | -6 | 0 | -3 | 3 | -2 | 11 | 1
Cn1c(N)c(C(=O)COC(=O)c2cc(-c3ccco3)nc3ccccc23)c(=O)n(C)c1=O | 29* | 10 | -14 | 19 | -22 | 22* | -78 | 62*
COc1cc2c(cc1NC(=O)CSc1nnc(COc3ccccc3)n1Cc1ccco1)oc1ccccc12 | -2 | 3 | -1 | 2 | -1 | · | · | ·
